Test results reported in PubChem BioAssay AID493001 (Johns Hopkins Ion Channel Center, 2010).
In all, about 1,900 compounds went through this assay and about 430 (23%) were called active.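 The calls were made as follows: active = duplicate-averaged calcium rise in uninduced cells above buffer wells' mean plus 5 SD; inactive = the rest.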 The list is a sample of the results.

Assay: compound-evoked calcium rise in non-induced M3R cells, confirmation, artefact control for RGS4 inhibitor project, cell-based, HEK293 M3R, no carbachol, second counter-screen (AID 493001)
Details: Fluo-4 calcium, at 10 µM; active compounds read high, normalised: buffer wells 0%, carbachol wells 100%
For `C1=C(N2CCOCC2)/C(=C/c2nc3ccccc3[nH]2)CC1`, the calcium response (agonist-mode artifact) was 185% (active).
In the case of `CCOc1ccc(NC(=O)C/C(C)=N/NC(=O)Cc2cccs2)cc1`, the calcium response (agonist-mode artifact) was “inactive”.
For `O=S(=O)(Nc1nccs1)c1ccc2c(c1)OCCO2`, the calcium response (agonist-mode artifact) was “inactive”.
In the case of `O=C(NCCCc1ccccc1)C1CCC(CNc2c(N3CCCCC3)c(=O)c2=O)CC1` (configuration not stated), the calcium response (agonist-mode artifact) was “inactive”.
With `CCC(c1nnnn1Cc1ccco1)N(Cc1cc2cc(OC)ccc2[nH]c1=O)C1CCCCC1` (configuration not stated) the calcium response (agonist-mode artifact) was “inactive”.
With `Nc1cccc(-c2cc(-c3ccccc3)nc(-c3cccc(N)c3)n2)c1` the calcium response (agonist-mode artifact) was “inactive”.
For `C=CCOc1ccc(/C=C2/C(=O)ON=C2C)cc1OCC`, the calcium response (agonist-mode artifact) was 10% (active).
In the case of `Brc1ccc(-c2csc(N/N=C/c3cccnc3)n2)cc1`, the calcium response (agonist-mode artifact) was “inactive”.
With `CCc1ccc2oc(-c3ccc(N)cc3)nc2c1` the calcium response (agonist-mode artifact) was “inactive”.
For `O=C1c2ccccc2NC(c2ccc(-c3cccc(Cl)c3)o2)N1O` (configuration not stated), the calcium response (agonist-mode artifact) was “inactive”.
With `COc1ccc(C(C[N+](=O)[O-])n2nc(C)cc2C)cc1` (configuration not stated) the calcium response (agonist-mode artifact) was 16% (active).
With `O=C(Nc1ccc(Cl)cc1)OCc1cc(-c2ccccc2)on1` the calcium response (agonist-mode artifact) was “inactive”.
With `Cc1ccc(NC(=O)c2c(NC(=O)CCC(=O)O)sc3c2CCCCC3)cc1` the calcium response (agonist-mode artifact) was “inactive”.
With `CCn1c(O)c(N=NC2=NC(=O)CS2)c2cc(C)ccc21` the calcium response (agonist-mode artifact) was “inactive”.
For `CC(C)Cc1nc(Nc2ccc(S(=O)(=O)N3CCCC3)cc2)c2nnn(Cc3ccccc3)c2n1`, the calcium response (agonist-mode artifact) was “inactive”.
In the case of `CCc1ccc(C2C(C#N)=C(N)N(N3CCOCC3)C3=C2C(=O)CC(C)(C)C3)s1` (configuration not stated), the calcium response (agonist-mode artifact) was “inactive”.
For `Oc1ccc(-c2[nH]ncc2-c2nc3ccccc3s2)c(O)c1`, the calcium response (agonist-mode artifact) was “inactive”.
In the case of `O=C(CCN1CCc2ccccc2C(O)(c2ccccc2)C1)c1ccc2c(c1)OCCO2` (configuration not stated), the calcium response (agonist-mode artifact) was 11.5% (active).
In the case of `C#CCOc1ccc(/C=C2/C(=O)NN(c3ccccc3)C2=O)cc1OC`, the calcium response (agonist-mode artifact) was “inactive”.
With `COc1ccc(S(=O)(=O)Nc2ccc(O)c(Sc3nc4ccccc4s3)c2)cc1` the calcium response (agonist-mode artifact) was “inactive”.
For `Cc1nc(-c2ccccc2)sc1C(=O)/C=C/c1ccccc1`, the calcium response (agonist-mode artifact) was 22.5% (active).
In the case of `O=C(COC(=O)c1cccc(Br)c1)Nc1cccc2c1C(=O)c1ccccc1C2=O`, the calcium response (agonist-mode artifact) was “inactive”.
In the case of `C=C(C)C(=O)O[C@H]1C/C(C)=C\C(=O)/C=C(\C)[C@H](O)[C@@H]2OC(=O)C(=C)[C@@H]21`, the calcium response (agonist-mode artifact) was “inactive”.
In the case of `CC(=O)Nc1ccc(S(=O)(=O)Nc2nc(-c3ccc(C(C)(C)C)cc3)cs2)cc1`, the calcium response (agonist-mode artifact) was “inactive”.
For `CCOC(=O)C1CCN(C(c2cc3cc(C)cc(C)c3[nH]c2=O)c2nnnn2C2CCCCC2)CC1` (configuration not stated), the calcium response (agonist-mode artifact) was “inactive”.
For `Cc1nn2c(=O)cc(COC(=O)c3ccc(NC(=O)C(C)(C)C)cc3)nc2s1`, the calcium response (agonist-mode artifact) was “inactive”.
In the case of `C#CCOc1ccc(/C=C2/C(=O)ON=C2C)cc1OCC`, the calcium response (agonist-mode artifact) was “inactive”.
With `O=C(O)c1ccc2c(c1)C(=O)N(c1ccc(/C=C/C(=O)c3ccccc3)cc1)C2=O` the calcium response (agonist-mode artifact) was “inactive”.
With `COc1cc(/C=C2/C(=O)NN(c3cccc(Cl)c3)C2=O)cc(Br)c1O` the calcium response (agonist-mode artifact) was 43.5% (active).
For `Cc1nc(Nc2ccc(S(=O)(=O)N3CCCC3)cc2)c2nnn(Cc3ccccc3)c2n1`, the calcium response (agonist-mode artifact) was “inactive”.
With `COc1cc(Br)cc(/C=N/c2ncn[nH]2)c1O` the calcium response (agonist-mode artifact) was “inactive”.
In the case of `COc1ccc(OC)c(S(=O)(=O)N2CCCC(C(=O)N3CCC(C(N)=O)CC3)C2)c1` (configuration not stated), the calcium response (agonist-mode artifact) was “inactive”.
With `C=CCSc1nc2c(c(=O)[nH]1)C(C(C)C)C(C#N)=C(N)O2` (configuration not stated) the calcium response (agonist-mode artifact) was “inactive”.
In the case of `COc1ccc(/C(O)=C2/C(=O)C(=O)N(c3nc(C)c(C)s3)C2c2ccco2)cc1` (configuration not stated), the calcium response (agonist-mode artifact) was “inactive”.
In the case of `CNCC(O)c1ccc(O)c(O)c1` (configuration not stated), the calcium response (agonist-mode artifact) was “inactive”.
For `Cc1ccc(SC(CC(=O)c2ccc(C(C)(C)C)cc2)C(=O)O)cc1` (configuration not stated), the calcium response (agonist-mode artifact) was “inactive”.
In the case of `Cc1nn(C(C)C(=O)N2CCOCC2)c(=O)c2nn(-c3ccccc3)c(C)c12` (configuration not stated), the calcium response (agonist-mode artifact) was “inactive”.
For `Cc1ccc(Sc2cc(N3CCOCC3)nc(-c3ccccc3)n2)cc1`, the calcium response (agonist-mode artifact) was 17% (active).
For `COc1ccc(/C=C/C(=O)c2ccc(OC)cc2O)cc1`, the calcium response (agonist-mode artifact) was 11.5% (active).
With `O=C(/C=C/c1ccc(Cl)c([N+](=O)[O-])c1)c1cccnc1` the calcium response (agonist-mode artifact) was “inactive”.
In the case of `CCCCOC(=O)CNc1nnc(SCC(=O)OCC)[nH]c1=O`, the calcium response (agonist-mode artifact) was “inactive”.
In the case of `COc1ccc(NCc2nnc(SCc3ccccc3)n2-c2ccc(OC)cc2)cc1`, the calcium response (agonist-mode artifact) was “inactive”.
With `Oc1ccc(/C=N/Nc2ccc(C(F)(F)F)cn2)cc1O` the calcium response (agonist-mode artifact) was “inactive”.
In the case of `O=C1Nc2ccc(Br)cc2/C1=N/N=C/C1=C(N2CCOCC2)C(=C\c2ccccc2)/CC1`, the calcium response (agonist-mode artifact) was “inactive”.
For `COc1ccccc1C1C(C#N)=C(N)Oc2c1c(-c1ccccc1)nn2-c1ccccc1` (configuration not stated), the calcium response (agonist-mode artifact) was 8% (active).
With `Nc1ccccc1SC(C[N+](=O)[O-])c1ccccc1` (configuration not stated) the calcium response (agonist-mode artifact) was 26% (active).
In the case of `CC(C)c1nc(SCC(=O)Nc2cccc(C(=O)O)c2)c2c3c(sc2n1)CCCC3`, the calcium response (agonist-mode artifact) was “inactive”.
For `Cc1cc(-c2n[nH]c(=S)n2/N=C/C(Br)=C/c2ccccc2)n[nH]1`, the calcium response (agonist-mode artifact) was “inactive”.
With `COC(=O)C1CCN(C(=O)c2cc(=O)[nH]c3ccccc23)CC1` the calcium response (agonist-mode artifact) was “inactive”.
For `Cc1noc(NS(=O)(=O)c2ccc(N/C=C/C(=O)c3ccccc3)cc2)c1C`, the calcium response (agonist-mode artifact) was “inactive”.
In the case of `O=C(O)C(c1ccccc1)N1C(=O)/C(=C\c2ccc(-c3cccc(Cl)c3)o2)SC1=S` (configuration not stated), the calcium response (agonist-mode artifact) was 599% (active).
For `Cn1c(-c2ccco2)nc2cc3ccccc3cc21`, the calcium response (agonist-mode artifact) was “inactive”.
In the case of `O=C(O)c1ccc2c(=O)n3c(nc2c1)/C(=C/c1ccc(Cl)c([N+](=O)[O-])c1)CC3`, the calcium response (agonist-mode artifact) was “inactive”.
With `COC(=O)Cn1cc(/C=C/[N+](=O)[O-])c2ccccc21` the calcium response (agonist-mode artifact) was 11.5% (active).
With `C[C@H](NC(=O)c1nc[nH]c1C(=O)NCC(=O)OC(C)(C)C)c1ccccc1` the calcium response (agonist-mode artifact) was “inactive”.
With `Cc1c(NC(=O)c2coc(=O)c(Br)c2)c(=O)n(-c2ccccc2)n1C` the calcium response (agonist-mode artifact) was “inactive”.
For `CCOc1ccc(/C=N/NC(=O)CSc2ccccn2)cc1O`, the calcium response (agonist-mode artifact) was “inactive”.
For `Cc1ccc(-c2c3c(=O)n(C)c(=O)n(C)c3cn2-n2cnnc2)cc1`, the calcium response (agonist-mode artifact) was “inactive”.
With `COc1cc(/C=C2/C(=O)ON=C2C)ccc1OCc1ccccc1F` the calcium response (agonist-mode artifact) was 222% (active).
With `Cc1ccc(S/C(=N\S(=O)(=O)c2ccc(Cl)cc2)c2ccccc2)cc1` the calcium response (agonist-mode artifact) was 25% (active).
For `Cc1ccc(Nc2nc(N)nc(CN3CCN(Cc4ccccc4)CC3)n2)cc1Cl`, the calcium response (agonist-mode artifact) was “inactive”.
With `COCCCNC(=S)N(CCN(C)C)Cc1cc2cc3c(cc2[nH]c1=O)OCCO3` the calcium response (agonist-mode artifact) was “inactive”.
For `Cc1cc(C)nc(S/C=C/C(=O)c2ccccc2)n1`, the calcium response (agonist-mode artifact) was “inactive”.
In the case of `S=c1[nH]nc(-c2cccnc2)n1/N=C/C(Cl)=C\c1ccccc1`, the calcium response (agonist-mode artifact) was “inactive”.
With `COc1ccc2c(c1OC)C(=O)OC2Nc1nc(-c2ccccc2)cs1` (configuration not stated) the calcium response (agonist-mode artifact) was “inactive”.
For `O=C(Nc1ccccc1)OCc1cc(-c2ccc(Cl)cc2)on1`, the calcium response (agonist-mode artifact) was “inactive”.
For `CCOC(=O)C1=NN(c2ccc(Cl)cc2)/C(=C/C2=NCCc3cc(OC)c(OC)cc32)S1`, the calcium response (agonist-mode artifact) was 7% (active).
In the case of `Cc1ccc(Nc2nc(N)nc(CSc3nnc(C)s3)n2)cc1`, the calcium response (agonist-mode artifact) was “inactive”.
With `COc1cc(/C=C2/SC(=S)N(Cc3ccccc3)C2=O)cc(OC)c1O` the calcium response (agonist-mode artifact) was 37.5% (active).
With `Cc1ccc(/C=C2\CCn3c2nc2cc(C(=O)O)ccc2c3=O)c(C)c1` the calcium response (agonist-mode artifact) was “inactive”.
With `CCOC(=O)[C@@H]1[C@H]2COc3ccc(Br)cc3[C@H]2N2C(=O)N(c3ccc(Cl)cc3)C(=O)[C@@]12C` the calcium response (agonist-mode artifact) was “inactive”.
In the case of `O=C(/C=C/c1ccc(Cl)c([N+](=O)[O-])c1)c1ccc(O)cc1`, the calcium response (agonist-mode artifact) was “inactive”.
In the case of `O=[N+]([O-])c1c(NCCO)cc(Sc2nc3ccccc3s2)c2nonc12`, the calcium response (agonist-mode artifact) was 114% (active).
In the case of `CCCCC1S/C(=N/N=C/c2cccs2)NC1=O` (configuration not stated), the calcium response (agonist-mode artifact) was “inactive”.
In the case of `c1ccc(C[C@H]2CNCCN2CCC23CC4CC(CC(C4)C2)C3)cc1`, the calcium response (agonist-mode artifact) was “inactive”.
In the case of `CNc1nc(Nc2ccc(C)c(Cl)c2)nc(N)c1[N+](=O)[O-]`, the calcium response (agonist-mode artifact) was “inactive”.
In the case of `COc1ccc(-c2csc(Nc3ccc(O)cc3)n2)cc1`, the calcium response (agonist-mode artifact) was “inactive”.
With `O=C(/C=C/Sc1ncn[nH]1)c1ccc(Cl)cc1` the calcium response (agonist-mode artifact) was 9% (active).
In the case of `Cc1ccsc1/C=N/n1c(=S)[nH]nc(C)c1=O`, the calcium response (agonist-mode artifact) was “inactive”.
For `CS(=O)(=O)N(CC(O)Cn1c2ccccc2c2ccccc21)c1cccc2ccccc12` (configuration not stated), the calcium response (agonist-mode artifact) was “inactive”.
For `O=[N+]([O-])/C=C/c1ccc2c(ccn2Cc2ccccc2)c1`, the calcium response (agonist-mode artifact) was 104% (active).
With `O=C(NCc1ccccc1)c1ccc(S(=O)(=O)Nc2cccc(C(F)(F)F)c2)cc1` the calcium response (agonist-mode artifact) was 13% (active).
For `Cc1ccc(C)c(Cn2nnc3c(=O)[nH]c(C(=O)Nc4ccc(F)cc4)nc32)c1`, the calcium response (agonist-mode artifact) was “inactive”.
In the case of `O=C(N/N=C/c1ccccc1O)/C(=C/c1ccccc1)CCO`, the calcium response (agonist-mode artifact) was “inactive”.
In the case of `COc1cc2c(cc1O)C(SC)=NC(C)(C)C2`, the calcium response (agonist-mode artifact) was “inactive”.
With `O=C1NC(c2ccc(-c3ccccc3[N+](=O)[O-])o2)C(C(=O)c2ccc(Cl)cc2)C(O)(C(F)(F)F)N1` (configuration not stated) the calcium response (agonist-mode artifact) was 7% (active).
In the case of `CCc1nnc(NS(=O)(=O)c2ccc(N=Cc3c(C)[nH]n(-c4ccc(C)cc4)c3=O)cc2)s1`, the calcium response (agonist-mode artifact) was “inactive”.
